Here are results for 24 compounds from PubChem BioAssay AID2717 (Broad Institute, 2010).

Hit rate of the full screen: of about 300,000 compounds, about 3,200 (1.1%) were called active. Only a selection was taken, and actives are over-represented in it overall. A number with no mark means an inactive call. No stated cut-off is given here; in the data, active means inhibition above about 75%; inconclusive means no clear call, values can overlap the other calls; inactive means below that; tested in HMLE shEcad cells.

One may read the inhibition as the change of the read-out against control, counted positive when it falls.

This experiment is described as follows: growth suppression of cancer stem-like cells – cell-based, luminescence, primary screen (AID 2717). To be noted: cancer stem cell-like cells viability, at 7.5 µM, hits give high values.
On to `Cc1c(C(=O)N2CCCc3ccccc32)sc2nc(-c3ccccc3)cn12`, for which the inhibition was 36.7%. The figure for `CC(=O)CCC(=O)c1ccc2ccccc2c1` is -3.91%; for `CC[C@]1(O)C[C@@H]2CN(CCc3c([nH]c4ccccc34)[C@@](C(=O)OC)(c3cc4c(cc3OC)N(C)[C@H]3[C@@](O)(C(=O)OC)[C@H](OC(C)=O)[C@]5(CC)C=CCN6CC[C@]43[C@@H]65)C2)C1` it is 80.5% (active). As for `O=C(COc1ccc([N+](=O)[O-])cc1Cl)Nc1ccc2[nH]c(=O)[nH]c2c1`, the figure is -8.82%; as for `O=C1OC[C@@H]2CCCN2C(=O)[C@H](CC(=O)N(CCO)Cc2ccccc2)C/C=C\CC[C@@H]1Cc1ccc(F)cc1`, -11.9%; as for `N#Cc1c(/N=C/N2CCCC2)oc(-c2ccccc2)c1-c1ccccc1`, 127% (active).

With `CC1Cc2ccccc2N1S(=O)(=O)c1cccc(C(=O)OCC(=O)N2CCOCC2)c1` (centres undefined), the inhibition was -6.52%.

With `COc1ccc(-c2cc(C(F)(F)F)nc(S(C)(=O)=O)n2)cc1OC`, the inhibition was 94.1% (active). Turning to `CCOC(=O)CCCCCC(=O)Nc1ccc2c(c1)CC(=O)N([C@@H](C)CO)C[C@H](C)[C@@H](CN(C)Cc1ccccc1)O2`, the inhibition was -7.75%. As for `Cc1ccc(CSc2nc(-c3ccccc3)c(C#N)c(=O)[nH]2)cc1`, the inhibition is 27.6%. As for `O=C(COC(=O)/C=C/c1cccc(Cl)c1)NCc1cccs1`, the figure is 2.73%; as for `CCOC(=O)c1c(-c2ccccc2)oc2cc(Br)c(O)cc12`, 47.8%. The figure for `Cc1cc(C(=O)OCC(=O)N2C(C)CCCC2C)c2ccccc2n1` (centres undefined) is -3.37%; for `O=C(O)/C=C/c1cn(Cc2ccccc2)nc1-c1cccs1` it is -3.63%; for `CCn1c(=N)n(CC(=O)c2cccc(OC)c2)c2ccccc21` it is -13.1%. The figure for `COc1cc(/C=C/C(=O)OCC(=O)NC2CC2)cc(OC)c1OC` is 1.1%.

As for `CC1CCCCC1NC(=O)Cn1cnc2c1c(=O)n(C)c(=O)n2C` (centres undefined), the inhibition was -15.5%.

Take `COc1cc(OC)cc(-c2c(C#Cc3ccsc3)c3cc(-c4ccc(OC)cc4F)ccc3n2C)c1`: the inhibition was 0.462%. The figure for `CCOC(=O)c1c(NC(=O)c2ccc(S(=O)(=O)N(C)CC3CCCO3)cc2)sc2c1CC(C)(C)NC2(C)C` (centres undefined) is 62.9%; for `O=C(O)c1ccc(NC(=O)c2ccc(COc3ccc(Cl)cc3)o2)cc1` it is -2.6%. For the compound `N#CCSc1nc2ccc(N3CCOCC3)cc2c(=O)n1CCc1ccccc1`, the inhibition is 77.9% (active). The figure for `O=C(Nc1cc(S(=O)(=O)Nc2ccc(Cl)cc2)ccc1O)c1ccc(F)cc1F` is 18.9%.

In the case of `O=C(Oc1ccc(Br)cc1)c1cccnc1`, the inhibition was 4.5%. As for `CC(=O)[C@@]12O[C@@H]1C[C@H]1[C@@H]3CC[C@H]4C[C@@H](O)CC[C@]4(C)[C@H]3CC[C@@]12C`, the figure is -0.101%.
